Inconclusive results are not listed. Calls of active or inactive are those of the source. Rule for the calls, unless noted: active = hit-call score of the fitted dose curve at least 0.9, where 1 is the maximum; inconclusive = response in the unintended direction; inactive = score below 0.9.
Columns and labels:
[1] = CCTE_Deisenroth_5AR_NBTE_acceptor: CCTE's 5alpha-reductase NanoBRET Target Engagement Assay - Autofluorescence Screen, Deisenroth Lab (AID 2284321; active = hit-call score of the fitted dose curve at least 0.9, where 1 is the maximum; inactive = score below 0.9;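 note: compound fluorescence in the acceptor channel under 460 nm excitation flags autofluorescence artifacts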); conditions: actives raise or lower the signal
Outline: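 HEK293T cell-based NanoBRET assay read 5 h after dosing; this acceptor channel serves as an autofluorescence artifact screen. Chemicals at nominal 100 uM were scanned in three independent runs (n=3), excitation 460 nm. Fitting was bidirectional versus DMSO baseline.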

[2] = tested on: SRD5A2 (gene 6716); experiment: CCTE_Deisenroth_5AR_NBTE_ratio: CCTE's 5alpha-reductase NanoBRET Target Engagement Assay - Ratio, Deisenroth Lab (AID 2284322; active = hit-call score of the fitted dose curve at least 0.9, where 1 is the maximum; inactive = score below 0.9); conditions: actives raise or lower the signal
Outline: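 SRD5A2-NanoLuc HEK293T; cmpd 10 nM-29.9 uM, 3 h preinc + testosterone tracer 2 h; NanoBRET ratio 650/460; bidirectional fit vs DMSO.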

[3] = tested on: SERPINA7 (gene 6906); experiment: CCTE_GLTED_hTBG: CCTE's human Thyroxine-binding Globulin (TBG) Inhibition Assay, Great Lakes Toxicology and Ecology Division (GLTED) Lab (AID 2284343);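 note: active chemicals lower fluorescence versus DMSO baseline by displacing probe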
Outline: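 Fluorescence (ex 380/em 475) reports ANSA displaced from human TBG after a 2 h incubation with test chemical, without cells. Loss of signal indicates displacement, with DMSO serving as baseline.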

[4] = tested on: IYD (gene 389434); experiment: CCTE_GLTED_hIYD: CCTE's human Iodotyrosine Deiodinase (xIYD) Inhibition Assay, Great Lakes Toxicology and Ecology Division (GLTED) Lab (AID 2284317);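 note: cell-free human IYD enzyme made in baculovirus insect cells; iodide freed from monoiodotyrosine measured by cerium arsenite color change at 420 nm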
Outline: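 Cell-free; baculovirus/insect-cell hIYD + MIT substrate + chemical, 3 h. Dowex column cleanup, then Ce4+/As3+ Sandell-Kolthoff read at A420 nm. Triplicate plates; normalized to 3-nitro-L-tyrosine (positive) and DMSO/NaOH (solvent).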

[5] = tested on: TTR (gene 7276); experiment: CCTE_GLTED_hTTR_0.5uM: CCTE's human Transthyretin (hTTR) Inhibition Assay, with 0.5uM TTR, Great Lakes Toxicology and Ecology Division (GLTED) Lab (AID 2284320; active = hit-call score of the fitted dose curve at least 0.9, where 1 is the maximum; inactive = score below 0.9)
Outline: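 Probe (ANSA) displacement from 0.5 uM human transthyretin was followed by fluorescence (ex 380, em 475) after a 2 h incubation with chemical. Activity was scored as signal loss and fitted positively relative to DMSO.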

[6] = CCTE_Mundy_HCI_iCellGluta_NOG_NeuronCount: CCTE's Neurite Outgrowth Assay in iCellGluta cells for Neuron Count, Mundy Lab (AID 2284340);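 note: cells fixed about 48 h after compound addition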
Outline: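 Neuron count read by automated high-content imaging of Hoechst 33342 and betaIII-tubulin/Alexa Fluor-488 labelling in human iPSC glutamatergic neurons. Activity fitted relative to DMSO.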

[7] = CCTE_Mundy_HCI_iCellGluta_NOG_NeuriteCount: CCTE's Neurite Outgrowth Assay in iCellGluta cells for Neurite Count, Mundy Lab (AID 2284342);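 note: chemical exposure about 48 hours starting 2 hours after plating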
[8] = IUF_NPC5_oligodendrocyte_differentiation_120hr: Leibniz Research Institute for Environmental Medicine (IUF) 120-hour Oligodendrocyte Differentiation Assay (NPC5) (AID 2284304);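 note: primary human fetal neural progenitor spheres plated to migrate and differentiate; share of O4-positive cells among Hoechst nuclei found by CNN image analysis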
Outline: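 Primary human fetal (GW 16-19) neural progenitor spheres (0.3 mm) plated on poly-D-lysine/laminin in N2 differentiation medium, exposed from day 0 for 120 h with half-medium refresh at day 3; O4-positive cells as percent of Hoechst nuclei, CNN-identified, versus DMSO.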

[9] = IUF_NPC4_neurite_area_120hr: Leibniz Research Institute for Environmental Medicine (IUF) 120-hour Neuronal Morphology Assay for Neurite Area (NPC4) (AID 2284305)
Outline: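 hNPC spheres on PDL/laminin, N2 medium, 37C/5% CO2; dosed day 0, half-medium refresh day 3; fixed 120 h; TUBB3/Hoechst ICC, high-content imaging; neurite area = mean pixels per neuron (nuclei excluded); DMSO baseline, max 0.1%.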

[10] = IUF_NPC2-5_cytotoxicity_72hr: Cytotoxicity Assessment at 72 hours in the Leibniz Research Institute for Environmental Medicine (IUF) Neural Progenitor Cell Migration and Differentiation Assay for Cytotoxicity (NPC2-5) (AID 2284306);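 note: LDH release into supernatant measured by resorufin fluorescence marking membrane damage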
Outline: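 hNPC spheres (0.3 mm), PDL/laminin, DMEM/F12 3:1 + 1% N2; cpd from d0, 7 concs + SC, DMSO max 0.1%; half-medium refresh d3. Readout: supernatant LDH via resorufin fluorescence (RFU), 72 h; gain-of-signal fit.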

[11] = IUF_NPC2-5_cytotoxicity_120hr: Cytotoxicity Assessment at 120 hours in the Leibniz Research Institute for Environmental Medicine (IUF) Neural Progenitor Cell Migration and Differentiation Assay (NPC2-5) (AID 2284307)
Outline: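 Human fetal neural progenitor spheres (0.3 mm, GW 16-19 cortex) were plated on poly-D-lysine/laminin in N2 differentiation medium and exposed for 120 h, with half-medium refresh at day 3. LDH release into supernatant was read by resorufin fluorescence.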

[12] = IUF_NPC2-5_cell_number_120hr: Cell Number Assessment at 120 hours in the Leibniz Research Institute for Environmental Medicine (IUF) Neural Progenitor Cell Migration and Differentiation Assay (NPC2-5) (AID 2284308; active = hit-call score of the fitted dose curve at least 0.9, where 1 is the maximum; inactive = score below 0.9;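 note: count of Hoechst-stained nuclei in migration zone around plated human neural progenitor spheres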)
Outline: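 Primary human fetal neural progenitor spheres (GW 16-19, 0.3 mm) plated on poly-D-lysine/laminin in N2 differentiation medium, exposed from day 0 for 120 h with half-medium refresh at day 3; Hoechst-positive nuclei counted in migration area versus DMSO control.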

[13] = IUF_NPC2-5_viability_120hr: Viability Assessment at 120 hours in the Leibniz Research Institute for Environmental Medicine (IUF) Neural Progenitor Cell Migration and Differentiation Assay (NPC2-5) (AID 2284312; active = hit-call score of the fitted dose curve at least 0.9, where 1 is the maximum; inactive = score below 0.9)
Outline: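 Human fetal neural progenitor spheres (0.3 mm) plated on poly-D-lysine/laminin in N2 differentiation medium, exposed 120 h with half-medium refresh at day 3. Viability by alamar blue resazurin fluorescence; 7 concentrations, DMSO max 0.1%.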

[14] = CCTE_Mundy_HCI_iCellGluta_NOG_NeuriteLength: CCTE's Neurite Outgrowth Assay in iCellGluta cells for Neurite Length, Mundy Lab (AID 2284318)
Outline: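 Automated high-content imaging of betaIII-tubulin (Alexa Fluor-488) and Hoechst-stained cells gave neurite length, normalized to the DMSO baseline.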

[15] = IUF_NPC1_cytotoxicity_72hr: Cytotoxicity Assessment at 72 hours in the Leibniz Research Institute for Environmental Medicine (IUF) Neural Progenitor Cell Proliferation Assay (NPC1) (AID 2284332);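 note: rising LDH signal means more cytotoxicity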
Outline: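 LDH in supernatant, resazurin→resorufin fluorescence (RFU), 72 h exposure, no re-dosing. Cells: primary hNPC spheres, one per well, EGF+FGF medium, 37C/5% CO2, pH 7.2-7.6. Fit: positive direction vs baseline and dynamic range.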

**Q.** For COc1ccc(-c2coc3cc(O)cc(O)c3c2=O)cc1, which outcome [1] is on record?
**A.** The outcome was “inactive”.

**Q.** What about the AC50 [2] of the same molecule?
**A.** The AC50 was 23.6 µM (active).

**Q.** What about the AC50 [3] of the same molecule?
**A.** The AC50 was 23 µM (active).

**Q.** With O=C(Nc1ccccc1)c1cc(Cl)ccc1O as the molecule, how does the outcome [4] read?
**A.** The outcome was “inactive”.

**Q.** Which AC50 [3] does the source give for COc1ccc(C(=O)c2ccccc2)c(O)c1 here?
**A.** The AC50 was 7.45 µM (active).

**Q.** With CC(C)(c1ccccc1)c1ccc(Nc2ccc(C(C)(C)c3ccccc3)cc2)cc1 as the molecule, how does the AC50 [3] read?
**A.** Its AC50 is 25.2 µM (active).

**Q.** With Cc1ccc(C)c(OCCCC(C)(C)C(=O)O)c1 as the molecule, how does the AC50 [3] read?
**A.** Its AC50 is 27 µM (active).

**Q.** With CCCCCCCCCCCCCCCCCCOS(=O)(=O)O as the molecule, how does the AC50 [4] read?
**A.** Its AC50 is 19.5 µM (active).

**Q.** For CCCCOCCOC(=O)COc1ccc(Cl)cc1Cl, which AC50 [3] is on record?
**A.** The AC50 was 12.7 µM (active).

**Q.** With O=C(O)C(F)(F)C(F)(F)C(F)(F)C(F)(F)C(=O)O as the molecule, how does the AC50 [5] read?
**A.** Its AC50 is 5.53 µM (active).

**Q.** What about the outcome [6] of the same molecule?
**A.** The outcome was “inactive”.

**Q.** And the outcome [7]?
**A.** The outcome was “inactive”.

**Q.** For C[N+](C)(C)CCCNS(=O)(=O)C(F)(F)C(F)(F)C(F)(F)C(F)(F)C(F)(F)C(F)(F)C(F)(F)C(F)(F)F, which AC50 [5] is on record?
**A.** Its AC50 is 1.04 µM (active).

**Q.** Which results are given for Oc1ccc(-c2ccccc2)c(Cl)c1?
**A.** outcome [1]: inactive; outcome [2]: inactive; AC50 [3]: 15.4 µM (active)

**Q.** For Cc1ccc([N+](=O)[O-])cc1N, which AC50 [3] is on record?
**A.** The AC50 was 50 µM (active).

**Q.** Which outcome [8] does the source give for Cc1c(C(=O)c2c[nH]n(C)c2=O)ccc(S(C)(=O)=O)c1C1=NOCC1 here?
**A.** Its outcome is “inactive”.

**Q.** What about the outcome [9] of the same molecule?
**A.** The outcome was “inactive”.

**Q.** What about the outcome [10] of the same molecule?
**A.** Its outcome is “inactive”.

**Q.** What about the outcome [11] of the same molecule?
**A.** Its outcome is “inactive”.

**Q.** And the outcome [12]?
**A.** The outcome was “inactive”.

**Q.** What about the outcome [13] of the same molecule?
**A.** Its outcome is “inactive”.

**Q.** What about the outcome [14] of the same molecule?
**A.** The outcome was “inactive”.

**Q.** What about the outcome [15] of the same molecule?
**A.** Its outcome is “inactive”.

**Q.** And the outcome [6]?
**A.** The outcome was “inactive”.

**Q.** And the outcome [7]?
**A.** The outcome was “inactive”.

**Q.** What does the source list for CCCCNS(=O)(=O)c1ccccc1?
**A.** outcome [8]: inactive; outcome [9]: inactive; outcome [10]: inactive; outcome [11]: inactive; outcome [12]: inactive; outcome [13]: inactive; outcome [14]: inactive; outcome [15]: inactive; outcome [6]: inactive; outcome [7]: inactive

**Q.** Which outcome [14] does the source give for Cc1noc(NS(=O)(=O)c2ccc(N)cc2)c1C here?
**A.** The outcome was “inactive”.

**Q.** And the outcome [7]?
**A.** Its outcome is “inactive”.

**Q.** With CCCCCCCCCCCCCC(=O)OC(C)C as the molecule, how does the outcome [1] read?
**A.** Its outcome is “inactive”.

**Q.** And the outcome [2]?
**A.** Its outcome is “inactive”.
